# This is a sample that favours compounds with a hit; in the whole collection about 17% have one here.
# DT40 TDP1 no CPT: qHTS for Inhibitors of human tyrosyl-DNA phosphodiesterase 1 (TDP1): qHTS in cells in absence of CPT; Potency, µM (top dose mostly 46.2 µM), for inactives: at the top dose activity change, negative = growth inhibition, actives largely listed as inhibitors; DT40 Tdp1-/- hTDP1 cells, no CPT, ATP luminescence, 48 h; AID 686978, 2013; 420,000 tested, 15% active; further: on the % scale 0 is the no-effect control and ±100 the full control effect; nearly all actives have a fitted effect of over 55% in size
#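 Compound effects on proliferation are scored in DT40 Tdp1-/-;hTDP1 cells in the absence of CPT. ATP levels (CellTiter-Glo luminescence) are recorded after a ≥48 hr, 37 °C incubation.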
# HT1080-NT tox: kills 2HG-producing HT-1080-NT fibrosarcoma cells. HT-1080-NT fibrosarcoma viability, CellTiter-Glo ATP luminescence, 48 h. Potency, µM (series often up to 46.1 µM), for the others: top-dose activity, negative = less viability, usual class: cytotoxic. 360,000 tested, 1.6% active;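 further: NT is the 2HG producing partner of a matched IDH1 knockdown line; 0% = DMSO-treated cells and -100% = media-only wells without cells; nearly all actives have a fitted effect of over 55% in size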
#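 Viability by CellTiter-Glo luminescence after 48 h compound exposure at 37C of HT-1080-NT cells (750/well, RPMI, 5% FBS). % activity scaled between DMSO wells and medium-only wells, then curve-fitted and categorized by curve class.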
# TGFb SMAD3 inh: TGF-b pathway inhibition; HepG2 CAGA-GFP TGF-b/SMAD3 reporter, GFP fluorescence, 18 h; TGF-beta stimulated, 500 pg/mL final; Potency, µM (series often up to 46.1 µM), for inactives: at the top dose activity, negative = inhibition, hits mostly inhibitors; 410,000 tested, 1.2% active; AID 588855; further: on the % scale 0 is the no-effect control and ±100 the full control effect; nearly all actives have a fitted effect of over 65% in size
#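 Per well, imaged GFP fluorescence of HEPG2 CAGA-GFP cells gives the signal; cells get compound, then TGF-beta (500 pg/mL final), 18 h at 37 degrees C; %Activity versus -TGF-beta and +DMSO controls.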
# HT1080 IDH1KD tx: toxicity to HT-1080 IDH1 knockdown cells (counter line); HT-1080 IDH1 knockdown viability, ATP luminescence, 48 h; 360,000 tested, 2% active; Potency, µM (doses to about 46.1 µM), inactives show at the top dose activity, negative = toxicity, most hits filed as cytotoxic;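 further: 0% = DMSO wells and -100% = cell-free medium wells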
#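 Assay cells: HT-1080 with IDH1 knockdown, 750 per well, RPMI/5% FBS. Exposure: 48 h at 37 °C following 2 h pre-incubation. Read: CellTiter-Glo luminescence; fitted concentration-response, curve class assigned.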
# TDP1 cell CPT: growth inhibition of DT40 Tdp1-/-;hTDP1 cells with camptothecin (screen for TDP1 inhibitors); chicken DT40 Tdp1-/-;hTDP1 cells + 20 nM CPT, ATP luminescence, 48 h; 420,000 tested, 12% active; Potency, µM (titrated, usually from 46.2 µM), for the others: at the top dose activity change, negative = growth inhibition, most hits filed as inhibitors; further: on the % scale 0 is the no-effect control and ±100 the full control effect; nearly all actives have a fitted effect of over 55% in size
#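 Cell growth measured by CellTiter-Glo luminescence after a minimum 48 h, 37 C compound exposure with 20 nM CPT in Tdp1-knockout DT40 cells stably expressing hTDP1, seeded 400/well; qHTS titration format.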
# HepG2 viability: kills HepG2 cells in TGF-b inhibitor counter-screen. HepG2 CAGA-GFP viability, ATP luminescence, 18 h. Potency, µM (doses to about 46.1 µM), for the others: at the highest dose activity change, negative = cytotoxicity, actives largely listed as cytotoxic. 410,000 tested, 0.76% active. AID 588856
#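 HepG2 CAGA-GFP cells (1000/well, DMEM with 1% FBS) received compound, then TGF-beta at 500 pg/mL final, and were incubated 18 hours at 37 degrees C. Viability was read by CellTiter-Glo luminescence. Media-only wells were set as complete cell-killing and DMSO as no toxicity.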
# The depositor's hits bear a star; ? = inconclusive; . = not tested or not shown. The call rests on the fitted dose curve; in most records, active means well fitted curve in the direction sought with a large enough effect; inconclusive means small, poorly fitted or top-dose-only effect, or another doubt; inactive means no such curve, though single readings can be large; an effect the other way counts as inactive or inconclusive. Potency means the concentration at half of the fitted maximal effect.
SMILES,DT40 TDP1 no CPT,HT1080-NT tox,TGFb SMAD3 inh,HT1080 IDH1KD tx,TDP1 cell CPT,HepG2 viability
CC(C)(C)n1ncc2c(=O)n(CC(=O)NCc3ccc(F)cc3)cnc21,8.2µM*,?,20%,13µM*,6.5µM*,1%
CCc1c(C)[nH]c2ccccc2c1=O,21µM*,16%,-9%,10%,?,4%
OCC1(CCOc2ccccc2)CCN(CC2=Cc3cc(Cl)ccc3OC2)CC1,21µM*,-22%,?,18µM*,18µM*,-68%
Fc1ccc2c(-c3cccc(C(F)(F)F)c3)c(-c3ccccc3)ncc2c1,15µM*,14%,?,23%,?,-23%
COc1ccccc1OCC(=O)NCCSCc1ccccc1Cl,18µM*,-3%,-10%,-1%,?,-11%
O=C1Nc2ccccc2SC1c1ccccc1Cl (stereo not drawn),-27%,-13%,-10%,?,-26%,-17%
COc1cccc(/C=N/NC(=S)NC2CC3CCC2C3)c1OC (stereo not drawn),21µM*,5%,-8%,-1%,?,2%
Cc1cc(C)c(CN2CCC(n3nccc3NC(=O)c3ccccc3Cl)CC2)cc1C,?,?,-15%,?,15µM*,0%
Cc1ccc(-c2ccc(=O)n(Cc3cc(C)ccc3C)n2)cc1,21µM*,-13%,?,?,?,-28%
CC1=C(CC/C(C)=N/NC(N)=S)C(C)(C)CCC1,3.2µM*,6.3µM*,-17%,8.9µM*,4µM*,-21%
O=C(c1ccc2c(=O)n3c(nc2c1)CCCCC3)N1CCN(c2ccc(Cl)cc2)CC1,18µM*,0%,-30%,-5%,23µM*,-39%
CC(C)OC(=O)CCC1(C(=O)O)CCC(=O)NC1 (stereo not drawn),-7%,6%,-1%,5%,-4%,7%
O=C(c1ccc2nc(-c3ccccc3)c(-c3ccccc3)nc2c1)N1CCCCC1,16µM*,0%,-34%,0%,?,-40%
CCC(Sc1nc2n[nH]c(C)c2c(=N)n1-c1ccc(Br)cc1)C(=O)N(CC)CC (stereo not drawn),15µM*,.,?,.,18µM*,-23%
Cn1nc(Cc2cccc3ccccc23)c(C#N)c1N,.,.,4%,.,.,1%
O=C1OC[C@H](Cc2ccc3c(c2)OCO3)/C1=C\c1ccc2c(c1)OCO2,8.2µM*,?,3%,-12%,5.8µM*,-25%
Cc1cc(C)cc(NC(=O)CN(C)S(=O)(=O)c2ccc3[nH]c4c(c3c2)CCCC4)c1,?,.,?,.,?,-31%
CSCC[C@H](NC(=O)Cc1c(C)c2c(cc(C)c3c(C)coc32)oc1=O)C(=O)O,-1%,19%,3%,6%,16%,-3%
COc1ccccc1CNC(=O)Cn1cc([N+](=O)[O-])ccc1=O,-3%,5%,3%,13%,-6%,-5%
CCOC(=O)c1ccc(-n2c(=S)sc3c(=O)[nH]c(C)nc32)cc1,16µM*,2%,0%,-4%,?,-24%
Cc1ccc(CN(C(=O)c2ccc([N+](=O)[O-])cc2)C2CCS(=O)(=O)C2)o1 (stereo not drawn),?,4%,2%,-1%,?,1%
O=C(CCc1ccccc1)N/N=C\c1cc2c(cc1Br)OCO2,?,3%,-10%,4%,?,-24%
NC(=O)N1c2ccccc2C=Cc2ccccc21,?,?,0%,-9%,?,-7%
CCOc1ccc(CN(C)C(=O)CNC(=O)Cc2cccc3ccccc23)cc1,23µM*,2%,-30%,-1%,?,-3%
